HPGD inh: inhibitors of human 15-hydroxyprostaglandin dehydrogenase (HPGD). P15428. purified HPGD, NADH fluorescence kinetic, PGE2 substrate. Potency, µM, inactives show at the top dose activity change, negative = inhibition, actives largely listed as inhibitors. hit rate 4.3% among 150,000; active = well fitted inhibition curve with a large enough effect, not every such curve was filed as active; inconclusive = small, poorly fitted or top-dose-only effect, or another doubt; inactive = no such curve, though single readings can be large or run the other way; also: % is scaled to controls: 0 for no effect and ±100 for the full control effect
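20 nM HPGD preincubated 15 min at room temperature with compound in 50 mM Tris-HCl pH 8, 0.01% Tween 20. Started with 1 mM NAD+ and 30 uM prostaglandin E2; NADH fluorescence (360/450 nm) read 5 times over 30-s intervals, last minus first.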
Lamin A splicing: LMNA splicing modulation. Potency, µM (series often up to 46.1 µM), for inactives: at the highest dose ratio change, negative = inhibition, most hits filed as inhibitors. HeLa LMNA splicing GFP/RFP minigene ratio, 48 h. hit rate 0.01% among 200,000; active = well fitted inhibition curve with a large enough effect in the signal ratio, with a control signal flat, not every such curve was filed as active; inconclusive = small, poorly fitted or top-dose-only effect, or effect the other way, or a change in a side signal; the % refers to the signal ratio; also: % is scaled to controls: 0 for no effect and ±100 for the full control effect
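S3 HeLa stable clones carrying a lamin A-EGFP splicing minigene plus DsRed2 were seeded at 600 cells/well in Opti-MEM with 2% FBS, pin-dosed and incubated 48 h at 37°C. Acumen cytometry (488 nm) gave the GFP/RFP total-intensity ratio.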
ALDH1A1 block: inhibitors of human aldehyde dehydrogenase 1A1; P00352; Purified ALDH1A1, NADH fluorescence, propionaldehyde substrate; Potency, µM (titrated, usually from 75.3 µM), for inactives: at the top dose activity, negative = inhibition, hits mostly inhibitors; hit rate 7.3% among 220,000; AID 1030; active = well fitted inhibition curve with a large enough effect, not every such curve was filed as active; inconclusive = small, poorly fitted or top-dose-only effect, or another doubt; inactive = no such curve, though single readings can be large or run the other way;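 also: plate controls were no enzyme wells and a reference inhibitor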
Target sequence (P00352 whole entry, looked up): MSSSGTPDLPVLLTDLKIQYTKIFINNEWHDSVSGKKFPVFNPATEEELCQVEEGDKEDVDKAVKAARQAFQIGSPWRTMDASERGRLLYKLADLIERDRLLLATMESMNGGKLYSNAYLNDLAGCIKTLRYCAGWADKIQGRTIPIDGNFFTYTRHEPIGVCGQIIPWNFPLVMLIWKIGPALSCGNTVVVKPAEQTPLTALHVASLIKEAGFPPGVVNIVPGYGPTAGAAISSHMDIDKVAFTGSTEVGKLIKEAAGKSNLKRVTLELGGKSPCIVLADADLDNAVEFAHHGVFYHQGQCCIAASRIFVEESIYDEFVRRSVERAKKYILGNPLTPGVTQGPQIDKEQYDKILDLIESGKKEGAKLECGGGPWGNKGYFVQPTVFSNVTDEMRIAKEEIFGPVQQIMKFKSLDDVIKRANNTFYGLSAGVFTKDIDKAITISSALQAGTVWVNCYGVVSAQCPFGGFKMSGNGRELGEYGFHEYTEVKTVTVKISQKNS
HTT aggregate: mutant huntingtin aggregation inhibition; PC12 HttQ103-GFP aggregates, Acumen cytometry, 40 h; Potency, µM (titrated, usually from 46.1 µM), for the others: at the highest dose activity change, negative = inhibition, actives largely listed as inhibitors; hit rate 1.1% among 220,000; AID 1688; also: % is scaled to controls: 0 for no effect and ±100 for the full control effect; nearly all actives have a fitted effect of over 60% in size
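PC12 cells with ecdysone-inducible HTT exon1 Q103-GFP, induced by 100 nM tebufenozide, given compounds in a concentration series. GFP aggregates (1–25 um, 6 SD above background) counted in lysates by laser-scanning cytometry, 488 nm excitation.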
HTT cytoprotect: cytoprotection in Huntington HTT-Q103 PC12 cell model; PC12 HTT-Q103 induced, cytoprotection, ATP luminescence, 40 h; Potency, µM (top dose mostly 56.4 µM), for inactives: cytoprotection (ATP increase), actives largely listed as activators; hit rate 0.14% among 230,000; also: % of control where 0% means no effect; nearly all actives have a fitted effect of over 45% in size
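Rat PC12, Q103 Htt exon1-GFP fusion, ecdysone promoter; tebufenozide inducer 100 nM final; compound titration; qHTS, 1500 cells/well; ATPlite luminescent read.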
* marks the source's active call; other numbers are inactive results; ! = not active in a repeat; [ ] = dose if it differs, or a comment. Shown are actives, neighbours in structure and some others; about 8.8% of the full set was active somewhere. Unless noted, calls follow the shape of the dose curve; as a rule, active = well fitted curve in the direction sought with a large enough effect; inconclusive = small, poorly fitted or top-dose-only effect, or another doubt; inactive = no such curve, though single readings can be large; an effect the other way counts as inactive or inconclusive. Potency is read from the fitted curve at half-maximal effect.

Screening CSc1ccccc1N=CC1=C(O)CC(C)(C)CC1=O returned HPGD inh -30%, Lamin A splicing -4%, ALDH1A1 block 2µM*, HTT aggregate -1% and HTT cytoprotect 27%.
For COc1ccc(Cl)cc1NC(=O)C1CCN(S(=O)(=O)c2ccc3c(c2)CC(C)N3C(C)=O)CC1 (stereo unspecified) the results were Lamin A splicing -3%[46 µM].
O=C(NCCCNc1ccc(C(F)(F)F)cc1[N+](=O)[O-])c1ccc(Cl)cc1 was read as Lamin A splicing inconclusive, ALDH1A1 block 14%, HTT aggregate 11µM* and HTT cytoprotect -33%.
`Cc1cc(Cl)ccc1OCCCC(=O)NC1CCN(C)CC1` gave HPGD inh -2%, Lamin A splicing 1%, ALDH1A1 block 1%, HTT aggregate 8% and HTT cytoprotect 0%.
`Cc1ccc(S(=O)(=O)N2CCCC(C(=O)N(Cc3cccs3)C3CC3)C2)cc1` (stereo unspecified) gave HPGD inh -6%, Lamin A splicing inconclusive, ALDH1A1 block 7.1µM*, HTT aggregate inconclusive and HTT cytoprotect 12%[10 µM].
Screening COc1cc(SC)ccc1C(=O)OCC(=O)NC1CCCCC1 returned Lamin A splicing 18%[46 µM], ALDH1A1 block -9%, HTT aggregate -4% and HTT cytoprotect 1%[10 µM].
Screening O=c1cc(CO)oc(C(Nc2ccccn2)c2ccsc2)c1O (stereo unspecified) returned HPGD inh inconclusive, Lamin A splicing -9%, ALDH1A1 block inconclusive, HTT aggregate 7% and HTT cytoprotect 21%[0.074 µM].
Screening O=C1NN(c2ccccc2)C(=O)/C1=C\c1ccccc1OCC(=O)N1CCOCC1 returned HPGD inh 16µM*, Lamin A splicing 10%, ALDH1A1 block inconclusive, HTT aggregate 13% and HTT cytoprotect 22%.
For CCOC(=O)C1(C)C=C(Nc2cccc(OC)c2)C(=O)N1c1ccccc1 (stereo unspecified) the results were HTT aggregate 19%[9.22 µM] and HTT cytoprotect -40%[10 µM].
For CCOc1ccc(C(=S)NC2CCCCC2)cc1 the results were HPGD inh 14µM*, Lamin A splicing -3%, ALDH1A1 block 8.9µM*, HTT aggregate -3% and HTT cytoprotect -47%.
Screening CCOc1cc(S(=O)(=O)Nc2ccc(Cl)cn2)ccc1F returned HPGD inh -8%, Lamin A splicing -7%, ALDH1A1 block 2%, HTT aggregate -8% and HTT cytoprotect 11%.
`COc1cc(OC)c(NC(=O)c2cc(C)nc3c2c(C)nn3-c2ccc(C)cc2)cc1Cl` gave Lamin A splicing 19%[46 µM].
For COc1ccc2ccc3c(c2c1)N=C[C@]1(O3)N(C)c2ccccc2C1(C)C the results were HPGD inh 32µM*, Lamin A splicing inconclusive, ALDH1A1 block inconclusive, HTT aggregate inconclusive and HTT cytoprotect -57%.
For Cc1ccc(CN(C(=O)COc2cccc(Cl)c2)c2ccccn2)o1 the results were Lamin A splicing -16%[46 µM].
S=c1[nH]nc(Cc2noc3ccccc23)n1-c1ccc(Cl)cc1 was read as ALDH1A1 block -7%, HTT aggregate -5% and HTT cytoprotect -4%.
COc1cccc(/C=N\n2c(C)nnc2C)c1OC was read as HPGD inh -21%, Lamin A splicing -8%, ALDH1A1 block 2%, HTT aggregate -11% and HTT cytoprotect -25%.
`O=C(COC(=O)Cc1ccsc1)NCc1ccc(Cl)cc1` gave HPGD inh 28µM*, Lamin A splicing -11%, ALDH1A1 block 12%, HTT aggregate -3% and HTT cytoprotect 9%[1.9 µM].
`CN(C)Cc1c(O)ccc2ccccc12` gave HTT aggregate -21%[9.22 µM] and HTT cytoprotect -6%[10 µM].
For O=C1CCCC/C1=C\Nc1ccc(O)cc1 the results were HPGD inh -23%, Lamin A splicing -26%, ALDH1A1 block 14µM*, HTT aggregate 7% and HTT cytoprotect inconclusive.
For Cc1cc(C)n(-c2ccc(C(=O)OCC(=O)c3ccc(Br)s3)cc2)n1 the results were HPGD inh -12%, Lamin A splicing 3%, ALDH1A1 block 22µM*, HTT aggregate -10% and HTT cytoprotect -11%.
`CCOC(=O)c1ccc(NC(=O)CCn2ccc(C)n2)cc1` gave Lamin A splicing 6%[46 µM].
Screening Cc1cccc(C(=O)n2nc(C)c(S(=O)(=O)N3CCOCC3)c2C)c1 returned Lamin A splicing -20%[46 µM].
For NNC(=O)c1cccc(COc2ccc(Br)cc2)c1 the results were HPGD inh -6%, Lamin A splicing -10%, ALDH1A1 block 0.63µM*, HTT aggregate inconclusive and HTT cytoprotect -13%[10 µM].
For O=C(c1cc(=O)[nH]c2ccccc12)N1CCN(c2ccc([N+](=O)[O-])cc2)CC1 the results were ALDH1A1 block 3µM*, HTT aggregate 22%[9.22 µM] and HTT cytoprotect 6%[10 µM].
COc1ccc(N2CC(NC(=O)c3ccc(OC(C)C)cc3)CC2=O)cc1 (stereo unspecified) was read as Lamin A splicing 8%[46 µM].
For Cc1ccc(NC2c3ncccc3C(=O)N2Cc2cccs2)cc1 (stereo unspecified) the results were Lamin A splicing 23%[9.22 µM], ALDH1A1 block 28µM*, HTT aggregate -2% and HTT cytoprotect -25%.
For CC1=NN(CCC#N)C(=O)/C1=C/c1ccc(N(C)C)cc1 the results were Lamin A splicing -2%[46 µM], ALDH1A1 block 7.9µM*, HTT aggregate -13% and HTT cytoprotect -18%.
Screening O=C(COc1ccc(Br)cc1Cl)NC1CCCCC1 returned HPGD inh 11µM*, Lamin A splicing inconclusive, ALDH1A1 block 6%, HTT aggregate -23% and HTT cytoprotect 16%[0.074 µM].
For CC1CC(C)CN(CC(=O)NC(c2ccccc2)c2ccccc2)C1 (stereo unspecified) the results were ALDH1A1 block 11µM*, HTT aggregate 19%[9.22 µM] and HTT cytoprotect 15%[10 µM].
`Cc1c2ccccc2c(CSC(=N)N)c2ccccc12` gave HPGD inh inconclusive, ALDH1A1 block 14µM*! and HTT cytoprotect -55%[10 µM].
`CCc1ccc(C(=O)CSc2nc3cc(S(=O)(=O)N4CCOCC4)ccc3n2CC)cc1` gave HPGD inh -23%, Lamin A splicing inconclusive, ALDH1A1 block 28µM*, HTT aggregate 8% and HTT cytoprotect 13%[10 µM].

Assay outcomes from PubChem BioAssay.
